Counter-ions that a name gives are not always drawn. Values without a mark were called inactive.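 The calls were made as follows: active = log2 fold change beyond 2 SD from the library mean after excluding viability outliers; inactive = within 2 SD.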

The target of this test is PARP1 L713F-nLuc biosensor (HCT116) (UniProt P09874). The test is described as follows: PARP1 L713F-nLuc/akaLuc ratio relative to DMSO control (biosensor stabilization) (fold change); higher = more PARP1 biosensor stabilization (target engagement / stabilizer), active = hit call of the paper. As to conditions: stock concentration (mM; final µM = stock mM x 1): 10; 24 h.
PARP1 L713F-nLuc biosensor (HCT116), sequence (P09874 whole entry L713F, looked up): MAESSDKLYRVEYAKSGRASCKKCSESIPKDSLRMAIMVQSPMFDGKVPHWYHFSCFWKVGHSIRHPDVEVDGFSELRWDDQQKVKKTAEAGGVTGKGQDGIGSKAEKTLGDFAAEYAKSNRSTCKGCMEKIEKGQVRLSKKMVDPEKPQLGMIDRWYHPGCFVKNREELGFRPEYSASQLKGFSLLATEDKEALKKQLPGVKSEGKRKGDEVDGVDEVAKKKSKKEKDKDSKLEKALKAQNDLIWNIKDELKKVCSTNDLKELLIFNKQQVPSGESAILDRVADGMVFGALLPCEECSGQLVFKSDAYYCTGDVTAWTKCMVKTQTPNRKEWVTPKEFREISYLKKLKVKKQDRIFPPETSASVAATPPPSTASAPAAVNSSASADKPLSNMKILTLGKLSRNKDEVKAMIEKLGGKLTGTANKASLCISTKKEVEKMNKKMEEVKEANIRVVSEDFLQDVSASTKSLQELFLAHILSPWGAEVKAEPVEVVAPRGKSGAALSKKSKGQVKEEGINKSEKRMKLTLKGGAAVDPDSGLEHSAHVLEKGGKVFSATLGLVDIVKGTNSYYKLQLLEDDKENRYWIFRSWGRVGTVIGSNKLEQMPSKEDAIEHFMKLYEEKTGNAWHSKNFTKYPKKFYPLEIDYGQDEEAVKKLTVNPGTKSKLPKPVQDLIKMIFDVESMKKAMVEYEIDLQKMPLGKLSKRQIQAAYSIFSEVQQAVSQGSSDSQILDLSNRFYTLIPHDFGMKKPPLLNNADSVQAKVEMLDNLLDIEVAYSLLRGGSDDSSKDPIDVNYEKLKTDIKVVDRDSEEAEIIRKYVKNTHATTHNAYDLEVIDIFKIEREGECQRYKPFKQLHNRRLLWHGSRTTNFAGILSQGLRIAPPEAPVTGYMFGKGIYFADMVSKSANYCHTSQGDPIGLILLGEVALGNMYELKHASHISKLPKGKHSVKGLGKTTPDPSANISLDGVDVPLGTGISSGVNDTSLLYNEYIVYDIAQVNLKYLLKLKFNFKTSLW
Regarding `O=C(Nc1ccc(-c2ccnc(Nc3ccc(N4CCOCC4)cc3)n2)cc1)C1CCCN1` (stereo not drawn), the “PARP1 L713F-nLuc/akaLuc ratio” value was 0.659.

With `Clc1ccc(C(c2ccccc2Cl)C(Cl)Cl)cc1` (stereo not drawn) [Mitotane], the “PARP1 L713F-nLuc/akaLuc ratio” value is 0.67. Under `O=C(c1ccc(Cl)cc1Cl)n1nnc2ccccc21` stands 0.91.

In the case of `C[C@@H]1C[C@H]2[C@@H]3CCC4=CC(=O)C=C[C@]4(C)[C@@]3(F)[C@@H](O)C[C@]2(C)[C@@]1(O)C(=O)CO` [Dexamethasone (DHAP)], the “PARP1 L713F-nLuc/akaLuc ratio” value is 1.03. Then `NC(=O)N1CCC(CC(=O)N2CCC([C@H]3c4ncc(Br)cc4CCc4cc(Cl)cc(Br)c43)CC2)CC1` [Lonafarnib], with 1.59; and `C[C@@H]1COCCN1c1cc(C2([S@](C)(=N)=O)CC2)nc(-c2cc[nH]c3nccc2-3)n1`, with 1.79. Under `NC(=O)c1nc(-c2c(F)cccc2Cl)oc1Nc1ccc(C(=O)N2CCOCC2)cc1` stands 0.914; under `C=CC(=O)Nc1cccc(-c2c[nH]cc2CN(C)CCN)c1`, 1.61. Then `NC(=O)c1cccc(-c2cccc(OC(=O)NC3CCCCC3)c2)c1`, with 1.05; and `O=C(NCCCN1CCCC1)c1cncc(-c2ccccc2N2CCN(CCc3c[nH]c4ccccc34)CC2)c1`, with 0.537; and `O=C(/C=C\n1cnc(-c2cc(C(F)(F)F)cc(C(F)(F)F)c2)n1)NNc1ccccn1` [Verdinexor (KPT-335)], with 0.35.

With `COc1ccccc1C(=O)Nc1cc2c(cc1N1CCCCC1)n(C)c(=O)n2C`, the “PARP1 L713F-nLuc/akaLuc ratio” value was 1.25. Then `C[C@@H]1CCN(C(=O)CC#N)C[C@@H]1N(C)c1ncnc2[nH]ccc12` [Tofacitinib], with 0.723. For the molecule `O=C(c1ccc(F)c(F)c1Nc1ccc(I)cc1F)N1CC(O)([C@@H]2CCCCN2)C1` [Cobimetinib (GDC-0973, RG7420)], the “PARP1 L713F-nLuc/akaLuc ratio” value was 0.687. Then `N[C@H]1C(O)O[C@H](CO)[C@@H](O)[C@@H]1O` (stereo partly drawn) [Glucosamine], with 1.02; and `Nc1ccn([C@@H]2O[C@H](CO)[C@@H](O)C2(F)F)c(=O)n1` [Gemcitabine], with 0.416. Then `CNc1nc(Nc2cn(C(C)(C)C#N)nc2C)ncc1C(F)(F)F`, with 0.811.

As to `N#Cc1c(O)c2c(-c3ccc(-c4ccccc4O)cc3)csc2[nH]c1=O`, the “PARP1 L713F-nLuc/akaLuc ratio” value was 0.692.

With `CC1Oc2cc(cnc2N)-c2c(nn(C)c2C#N)CN(C)C(=O)c2ccc(F)cc21` (stereo not drawn), the “PARP1 L713F-nLuc/akaLuc ratio” value was 1.13. Under `Cc1cccc(-c2[nH]c(CNc3ccccc3F)nc2-c2ccc3ncnn3c2)n1` [Vactosertib ?(TEW-7197)] stands 1.18; under `CCCOc1ccn2c(C(C)=O)cc(-c3cccc(OC)c3)c2c1`, 1.56. Under `Cc1cnc(NC(=O)Nc2cc(Br)c(C)cc2OC[C@@H]2CNCCO2)cn1` stands 0.787. Then `CC(C)(C)c1nc(-c2cccc(NS(=O)(=O)c3c(F)cccc3F)c2F)c(-c2ccnc(N)n2)s1`, with 0.885; and `CCCc1cc(C)[nH]c(=O)c1CNC(=O)c1cc(-c2ccnc(N3CCN(C)CC3)c2)cc2c1cnn2C(C)C`, with 2.54; and `CC[C@@H]1CN(C(=O)NCC(F)(F)F)C[C@@H]1c1cnc2cnc3[nH]ccc3n12` [Upadacitinib], with 1.32. On to `CCS(=O)(=O)N1CCN(c2ccc(Nc3ncc(C(N)=O)c(NC4CC4)n3)cc2)CC1`, for which the “PARP1 L713F-nLuc/akaLuc ratio” value was 1.99. Then `Nc1ncc(-c2cccc(N3CCNCC3)c2)cc1C(=O)Nc1ccncc1` [PKC-iota inhibitor 1], with 1.02. Under `Cn1ncc(Cl)c1-c1cc(C(=O)N[C@H](CN)Cc2cccc(F)c2)sc1Cl` [Afuresertib (hydrochloride)] stands 0.764; under `CN1CC[C@@H](NC(=O)Nc2ccc(C#N)cc2)C[C@@H]1c1nc2ccccc2[nH]1`, 0.89.

With `NC(=O)c1cccnc1` [Nicotinamide], the “PARP1 L713F-nLuc/akaLuc ratio” value is 0.942. Then `COC(=O)/C=C/c1ccccc1` [Methyl cinnamate], with 1.29.

For the molecule `Cn1ncc(Cl)c1-c1cc(C(=O)N[C@H](CN)Cc2ccc(F)c(F)c2)oc1Cl`, the “PARP1 L713F-nLuc/akaLuc ratio” value is 0.603. Then `Cc1cc(CN2CCN(c3c(Br)cnc4nc(-c5ccc(N6CCN(C)CC6)cc5)[nH]c34)CC2)no1`, with 1.37; and `NC(=O)NO` [Hydroxyurea], with 0.953; and `Cc1nc2sccn2c(=O)c1CCN1CCC(=C(c2ccccc2)c2ccc(F)cc2)CC1`, with 1.01. Under `CCOC(=O)CCNc1cc(N2CCc3ccccc3CC2)nc(-c2ccccn2)n1` [GSK-J4 (hydrochloride)] stands 1.45; under `O=S(=O)(NCCSSCCNS(=O)(=O)c1cc(Cl)ccc1Cl)c1cc(Cl)ccc1Cl`, 1.18; under `N#Cc1ccc(-c2csc(NN=C3CCCC3)n2)cc1` [Remodelin (hydrobromide)], 0.897.
